The list shows a part of the results. Activity calls are given as the source filed them.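 Rule for the calls, unless noted: active = GFP response above 150% of the DMSO level; inconclusive = fewer than 70 events counted for a yeast strain; inactive = the rest.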
Key:
[1] = RPL19A-GFP modulators, yeast TOR pathway, confirmation, cell-based, S. cerevisiae, flow cytometry, cherry picks, mother/daughter gates (AID 2270;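 active = GFP response below 50% of the DMSO control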); conditions: S. cerevisiae RPL19A-GFP strain, 3 h, at 10 µM, stronger effect = lower value, 100 = same GFP as DMSO wells
[2] = LAP4-GFP expression modulators in yeast, confirmation, cell-based, cherry picks, flow cytometry, mother/daughter gates (AID 2271;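 active = GFP response above 150% of the DMSO control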;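 note: ratio of sample to DMSO plate mean so 100% equals DMSO level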); conditions: S. cerevisiae LAP4-GFP strain, 3 h, at 10 µM, stronger effect = higher value, 100 means same as DMSO control
[3] = modulators of MEP2-GFP levels in yeast, confirmation, S. cerevisiae, flow cytometry GFP, cherry picks (AID 2272;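 active = GFP response above 150% of the DMSO control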;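 note: ratio of well signal to plate DMSO mean so 100% equals DMSO level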); conditions: S. cerevisiae MEP2-GFP strain, 3 h, at 10 µM, stronger effect = higher value
[4] = AGP1-GFP expression modulators, hit retest, confirmation, cell-based, flow cytometry, S. cerevisiae, cherry picks (AID 2273);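 note: median GFP channel fluorescence over the whole cell population gate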; conditions: S. cerevisiae AGP1-GFP strain, 3 h, at 10 µM
[5] = modulators of CIT2-GFP expression in yeast, confirmation, S. cerevisiae, GFP fusion, cherry picks, mother/daughter gates (AID 2274); conditions: S. cerevisiae CIT2-GFP strain, flow cytometry, 3 h, at 10 µM, stronger effect = higher value
[6] = compound autofluorescence in yeast s288c, dose response, artefact control for yeast TOR pathway GFP screen, s288c strain (AID 2757;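 active = fluorescence span over the dose series, or activity score, above about 33, limit read from the data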;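 note: thousands of bead-calibrated equivalent soluble fluorophore molecules from median cell fluorescence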); conditions: S. cerevisiae s288c, 520 nm autofluorescence, flow cytometry, 3 h; at 33 µM; stronger effect = higher value; zero means same as solvent-only cells
[7] = measured here: daughter cell gate
[8] = measured here: mother cell gate
[9] = measured here: daughter cell gate response
[10] = measured here: mother cell gate response

SMILES | GFP response vs DMSO [1] | GFP response vs DMSO [1, 7] [%] | GFP response vs DMSO [1, 8] [%] | GFP response relative to DMSO [2] | GFP response relative to DMSO [2, 9] [%] | GFP response relative to DMSO [2, 10] [%] | GFP response vs DMSO [3] | GFP response, % of DMSO [4] | GFP response, % of DMSO [5] | GFP response, % of DMSO [5, 7] [%] | GFP response, % of DMSO [5, 8] [%] | fluorescence change (kMESF span) [6]
Cc1cc(O)c(C(=O)/C=C/c2c(F)c(F)c(F)c(F)c2F)c(=O)o1 | 98.2% (inactive) | 103 | 94.9 | 152% (active) | 145 | 160 | 109% (inactive) | 101% (inactive) | 97.3% (inactive) | 101 | 94.4 | 9.67 (inactive)
Cc1cc(C)nc(S/C=C/C(=O)c2ccccc2)n1 | 100% (inactive) | 101 | 98 | 169% (active) | 151 | 191 | 121% (inactive) | 107% (inactive) | 92.2% (inactive) | 98.4 | 83.8 | 1.02 (inactive)
CC(C)(C)C(=O)NC(=S)NNC(=O)c1ccc(-c2ccccc2)cc1 | 116% (inactive) | 84.5 | 104 | 228% (active) | – | 209 | 141% (inactive) | 129% (inactive) | 132% (inactive) | 99.3 | 113 | –
Cc1cccn2c(=O)c3cc(C(=O)NCCc4ccccc4)c(=N)n(CCCn4ccnc4)c3nc12 | 95.8% (inactive) | 94.7 | 95 | 96.5% (inactive) | – | 92.3 | 103% (inactive) | 98.6% (inactive) | 100% (inactive) | 99.3 | 97.1 | –
Oc1c(N=Nc2ccccn2)ccc2ccccc12 | 94.8% (inactive) | 83.8 | 87.3 | 95.3% (inactive) | – | 66 | 104% (inactive) | 84.7% (inactive) | 93.5% (inactive) | 94.6 | 81.6 | –
Cc1[nH]c(-c2ccccn2)nc(=S)c1Cl | 106% (inactive) | 98.1 | 95.8 | 303% (active) | 215 | 266 | 118% (inactive) | – | 107% (inactive) | 115 | 91.5 | –
CCCNC(=O)COC(=O)c1ccc(S(=O)(=O)N2CCCC2)cc1 | 97.2% (inactive) | 89.4 | 88.1 | 94.9% (inactive) | 82.6 | – | 98.8% (inactive) | 99.8% (inactive) | 99.7% (inactive) | 90.5 | 78.8 | –
CCCc1cc(NCc2ccccn2)n2nc(C)c(-c3ccccc3)c2n1 | 108% (inactive) | 88 | 91.2 | 172% (active) | – | 148 | 143% (inactive) | 107% (inactive) | 92.6% (inactive) | 81.7 | 77.3 | –
Oc1ccc(Br)cc1/C=N/Nc1ccccn1 | 93.9% (inactive) | 92.3 | 83.8 | 263% (active) | 222 | 261 | 129% (inactive) | 91% (inactive) | 112% (inactive) | 113 | 98 | 1.31 (inactive)
Cc1ccc(CS(=O)(=O)c2ncc(Cl)c(C(=O)Nc3nnc(C(C)C)s3)n2)cc1 | 96.2% (inactive) | 96.1 | 94 | 108% (inactive) | – | 99.5 | 103% (inactive) | 100% (inactive) | 101% (inactive) | 94 | 100 | –
O=C1Oc2ccccc2C(=O)/C1=C/c1ccccc1O | 91.3% (inactive) | 89.3 | 80.2 | 394% (active) | 246 | 373 | 105% (inactive) | 91% (inactive) | 79.8% (inactive) | 91.7 | 67.7 | 0.71 (inactive)
O=C(/C=C/Sc1ncn[nH]1)c1ccc(Cl)cc1 | 106% (inactive) | 106 | 99.8 | 213% (active) | 198 | 214 | 114% (inactive) | 89.5% (inactive) | 110% (inactive) | 108 | 104 | 2.12 (inactive)
CCCc1[nH]nc2c1C(c1ccccc1OC)C(C#N)=C(N)O2 (stereo unspecified) | 98% (inactive) | 94.4 | 94.3 | 116% (inactive) | – | 100 | 120% (inactive) | 102% (inactive) | 115% (inactive) | 121 | 112 | –
COc1ccc(CN2CN(C(C)C)CSC2=S)cc1 | 98.8% (inactive) | 96.7 | 92.1 | 112% (inactive) | 106 | 107 | 146% (inactive) | 107% (inactive) | 80.8% (inactive) | 80.1 | 75.1 | –
O=C(Nc1ccccc1)c1nnsc1S(=O)(=O)c1ccc(Cl)cc1 | 73.3% (inactive) | 87.8 | 61.5 | 164% (active) | 92.8 | 206 | 144% (inactive) | 87.7% (inactive) | 95.5% (inactive) | 93.6 | 84.3 | 1.31 (inactive)
Cc1cccc2c1NC(=O)/C2=C\C(=O)c1cccs1 | 97.2% (inactive) | 91.1 | 89.1 | 164% (active) | 148 | 160 | 104% (inactive) | 107% (inactive) | 92.6% (inactive) | 99.7 | 83.7 | –
Nc1c(C(=O)c2cccs2)sc2nsc(SCCN3CCCCC3)c12 | 114% (inactive) | 110 | 118 | 142% (inactive) | 128 | 158 | 241% (active) | 107% (inactive) | 160% (active) | 149 | 173 | 17.9 (inactive)
